Of roughly 7,900 targets only a part is listed; those with a hit were picked by preference. About 0.6% of all pairs of compound and target were hits.
Key:
Test in all cases: log2 fold change, soluble protein after heating vs DMSO (PISA); higher = thermal stabilisation; K562 cells, 10 uM, 30 min; active = over 0.2 and 3.5 SD of the protein, either way, in both replicates (recomputed)
IRAK-1-4 Inhibitor I = compound: C1COCCN1CCN2C3=CC=CC=C3N=C2NC(=O)C4=CC(=CC=C4)[N+](=O)[O-] [IRAK-1-4 Inhibitor I]
In short: (§1)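 Thermal stability values are relative to control samples and come from duplicates. They are expressed as log2 fold changes. For measurement, K562 cells (2×10^6 cells/mL) received 10 μM compound for 30 min, and aliquots were heated for 3 min over 48°C-58°C, pooled, and extracted at 4°C in PBS with 0.5% NP-40. Soluble protein, the supernatant after 21,000xg for 90 min, was quantified by TMTpro 16plex LC-MS/MS with equalised channel sums.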

[1] = compound: CC(=O)c1cnc2ccc(-c3cc(Cl)c(O)c(Cl)c3)nc2c1N[C@H]1CC[C@H](CN(C)C)CC1
In short: as §1

ralimetinib = compound: CC(C)(C)Cn1c(N)nc2ccc(-c3[nH]c(C(C)(C)C)nc3-c3ccc(F)cc3)nc21 [ralimetinib]
In short: as §1

[2] = compound: CC(C)(O)CC(=O)NCCn1ccc2ncnc(Nc3ccc(Oc4cccc(C(F)(F)F)c4)c(Cl)c3)c21
In short: as §1

[3] = compound: CC(C)C1=C2N=C(C=C(N2N=C1)NCC3=CC=CC=C3)NCCCCCCN
In short: as §1

[4] = compound: CC(C)C[C@@H](C=O)NC(=O)[C@H](CC(C)C)NC(=O)[C@H](CC(C)C)NC(=O)OCc1ccccc1
In short: as §1

pinometostat = compound: CC(C)N(C[C@H]1O[C@@H](n2cnc3c(N)ncnc32)[C@H](O)[C@@H]1O)[C@H]1C[C@@H](CCc2nc3cc(C(C)(C)C)ccc3[nH]2)C1 [pinometostat]
In short: as §1

[5] = compound: CC1=C(C(CC(=O)N1)C2=CC=C(C=C2)C(F)(F)F)C(=O)NC3=C(C=C4C(=C3)C=NN4)F
In short: as §1

[6] = compound: CC1=C(C2=C(C=C1)C(=O)C3=CC=CC=C3N2CCCN)C
In short: as §1

[7] = compound: CC1=C(C=C(C=C1)NC(=O)C2=CC(=CC=C2)C(C)(C)C#N)NC3=CC4=C(C=C3)N=CN(C4=O)C
In short: as §1

[8] = compound: CC1=C(C=C(C=C1)NC(=O)C2=CC(=CC=C2)N(C)C)NC(=O)C3=CC=C(C=C3)O
In short: as §1

[9] = compound: CC1=CC=C(C=C1)SC2=C3C=C(SC3=CN=C2)C(=O)N
In short: as §1

[10] = compound: CC1=NC(=CC=C1)C2=C(N=C(N2)C(C)(C)C)C3=CC4=NC=CN=C4C=C3
In short: as §1

Nexturastat A = compound: CCCCN(Cc1ccc(C(=O)NO)cc1)C(=O)Nc1ccccc1 [Nexturastat A]
In short: as §1

[11] = compound: CCCS(=O)(=O)Nc1ccc(F)c(C(=O)c2c[nH]c3ncc(Cl)cc23)c1F
In short: as §1

givinostat = compound: CCN(CC)Cc1ccc2cc(COC(=O)Nc3ccc(C(=O)NO)cc3)ccc2c1 [givinostat]
In short: as §1

vemurafenib = compound: CCCS(=O)(=O)Nc1ccc(F)c(C(=O)c2c[nH]c3ncc(-c4ccc(Cl)cc4)cc23)c1F [vemurafenib]
In short: as §1

ibrutinib = compound: C=CC(=O)N1CCC[C@@H](n2nc(-c3ccc(Oc4ccccc4)cc3)c3c(N)ncnc32)C1 [ibrutinib]
In short: as §1

[12] = compound: CCCc1cc(C)[nH]c(=O)c1CNC(=O)c1cc(-c2ccnc(N3CCN(C)CC3)c2)cc2c1cnn2C(C)C
In short: as §1

barasertib = compound: CCN(CCCOc1ccc2c(Nc3cc(CC(=O)Nc4cccc(F)c4)[nH]n3)ncnc2c1)CCOP(=O)(O)O [barasertib]
In short: as §1

Measured: log2 fold change

ELF1 (UniProt P32519)
inactive: IRAK-1-4 Inhibitor I -0.12 | [1] 0.143 | ralimetinib 0.186 | [3] -0.072 | [4] -0.076 | pinometostat 0.053 | [5] -0.22 | [6] -0.473 | [7] 0.056 | [8] -0.05 | [9] 0 | [10] 0.033 | Nexturastat A -0.051 | [11] 0.091 | givinostat 0.152
active: [2] -0.567

CTSS (UniProt P25774)
Sequence of UniProt P25774 (P25774 whole entry, looked up): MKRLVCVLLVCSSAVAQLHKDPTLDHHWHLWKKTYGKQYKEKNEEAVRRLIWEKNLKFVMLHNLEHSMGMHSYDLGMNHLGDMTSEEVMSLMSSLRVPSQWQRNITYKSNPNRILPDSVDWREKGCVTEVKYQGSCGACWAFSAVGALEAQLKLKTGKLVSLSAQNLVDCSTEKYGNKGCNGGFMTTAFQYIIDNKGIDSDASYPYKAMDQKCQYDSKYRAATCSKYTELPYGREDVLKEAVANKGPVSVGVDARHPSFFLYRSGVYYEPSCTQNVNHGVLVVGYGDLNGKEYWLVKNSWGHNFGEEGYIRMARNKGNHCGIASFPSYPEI
inactive: IRAK-1-4 Inhibitor I -0.023 | ralimetinib -0.026 | [4] 0.12 | pinometostat -0.001 | [6] 0.316 | [7] 0.032 | [8] -0.045 | [10] -0.068 | vemurafenib -0.053

EGR1 (UniProt P18146)
active: [1] -1.07
inactive: ibrutinib 0 | ralimetinib 0.042 | [2] 0.044 | [3] -0.452 | [4] 0.153 | [5] 0.188 | [6] -0.472 | [7] -0.128 | [8] -0.024 | [9] -0.404 | Nexturastat A 0.53 | vemurafenib 0.305 | [11] -0.13 | [12] -0.027 | givinostat -0.06 | barasertib -0.048

DLK1 (UniProt P80370)
inactive: IRAK-1-4 Inhibitor I 0.023 | [2] -0.034 | pinometostat 0.099 | [10] -0.033 | Nexturastat A -0.003 | vemurafenib -0.026

F2RL3 (UniProt Q96RI0)
inactive: [1] 0.02 | ralimetinib -0.084 | [3] 0.081 | [4] 0.021 | [6] 0.1 | [8] 0.032 | [9] 0.053 | vemurafenib -0.156 | [11] 0.035 | givinostat -0.06

FAM160A2 isoform 2 (UniProt Q8N612)
inactive: IRAK-1-4 Inhibitor I 0.029 | ibrutinib -0.003 | ralimetinib -0.029 | [2] -0.326 | [4] 0.013 | pinometostat 0.004 | [5] -0.146 | [6] 0.102 | [8] 0.134 | [10] 0.016 | Nexturastat A -0.066 | vemurafenib -0.164 | [12] -0.172 | barasertib 0.109

DENND10 (UniProt Q8TCE6)
Sequence of UniProt Q8TCE6 (Q8TCE6 whole entry, looked up): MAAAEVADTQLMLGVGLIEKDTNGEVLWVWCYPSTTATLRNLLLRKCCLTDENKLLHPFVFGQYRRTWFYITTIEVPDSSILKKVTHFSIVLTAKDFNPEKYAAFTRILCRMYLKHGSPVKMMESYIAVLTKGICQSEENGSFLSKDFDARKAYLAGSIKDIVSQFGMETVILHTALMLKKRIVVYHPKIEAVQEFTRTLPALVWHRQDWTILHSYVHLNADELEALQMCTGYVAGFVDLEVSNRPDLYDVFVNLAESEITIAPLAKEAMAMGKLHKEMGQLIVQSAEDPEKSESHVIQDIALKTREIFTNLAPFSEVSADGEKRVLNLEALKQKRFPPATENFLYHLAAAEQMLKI
inactive: ibrutinib 0.037 | [1] 0 | ralimetinib -0.003 | [2] -0.025 | [3] -0.119 | [4] 0.016 | [5] 0.059 | [6] -0.185 | [7] 0.022 | [8] 0.036 | [9] 0.029 | Nexturastat A -0.119 | vemurafenib -0.023 | [11] 0.01 | [12] -0.023 | givinostat 0.131 | barasertib 0.036

EIF4G1 (UniProt Q04637)
Sequence of UniProt Q04637 (Q04637 whole entry, looked up): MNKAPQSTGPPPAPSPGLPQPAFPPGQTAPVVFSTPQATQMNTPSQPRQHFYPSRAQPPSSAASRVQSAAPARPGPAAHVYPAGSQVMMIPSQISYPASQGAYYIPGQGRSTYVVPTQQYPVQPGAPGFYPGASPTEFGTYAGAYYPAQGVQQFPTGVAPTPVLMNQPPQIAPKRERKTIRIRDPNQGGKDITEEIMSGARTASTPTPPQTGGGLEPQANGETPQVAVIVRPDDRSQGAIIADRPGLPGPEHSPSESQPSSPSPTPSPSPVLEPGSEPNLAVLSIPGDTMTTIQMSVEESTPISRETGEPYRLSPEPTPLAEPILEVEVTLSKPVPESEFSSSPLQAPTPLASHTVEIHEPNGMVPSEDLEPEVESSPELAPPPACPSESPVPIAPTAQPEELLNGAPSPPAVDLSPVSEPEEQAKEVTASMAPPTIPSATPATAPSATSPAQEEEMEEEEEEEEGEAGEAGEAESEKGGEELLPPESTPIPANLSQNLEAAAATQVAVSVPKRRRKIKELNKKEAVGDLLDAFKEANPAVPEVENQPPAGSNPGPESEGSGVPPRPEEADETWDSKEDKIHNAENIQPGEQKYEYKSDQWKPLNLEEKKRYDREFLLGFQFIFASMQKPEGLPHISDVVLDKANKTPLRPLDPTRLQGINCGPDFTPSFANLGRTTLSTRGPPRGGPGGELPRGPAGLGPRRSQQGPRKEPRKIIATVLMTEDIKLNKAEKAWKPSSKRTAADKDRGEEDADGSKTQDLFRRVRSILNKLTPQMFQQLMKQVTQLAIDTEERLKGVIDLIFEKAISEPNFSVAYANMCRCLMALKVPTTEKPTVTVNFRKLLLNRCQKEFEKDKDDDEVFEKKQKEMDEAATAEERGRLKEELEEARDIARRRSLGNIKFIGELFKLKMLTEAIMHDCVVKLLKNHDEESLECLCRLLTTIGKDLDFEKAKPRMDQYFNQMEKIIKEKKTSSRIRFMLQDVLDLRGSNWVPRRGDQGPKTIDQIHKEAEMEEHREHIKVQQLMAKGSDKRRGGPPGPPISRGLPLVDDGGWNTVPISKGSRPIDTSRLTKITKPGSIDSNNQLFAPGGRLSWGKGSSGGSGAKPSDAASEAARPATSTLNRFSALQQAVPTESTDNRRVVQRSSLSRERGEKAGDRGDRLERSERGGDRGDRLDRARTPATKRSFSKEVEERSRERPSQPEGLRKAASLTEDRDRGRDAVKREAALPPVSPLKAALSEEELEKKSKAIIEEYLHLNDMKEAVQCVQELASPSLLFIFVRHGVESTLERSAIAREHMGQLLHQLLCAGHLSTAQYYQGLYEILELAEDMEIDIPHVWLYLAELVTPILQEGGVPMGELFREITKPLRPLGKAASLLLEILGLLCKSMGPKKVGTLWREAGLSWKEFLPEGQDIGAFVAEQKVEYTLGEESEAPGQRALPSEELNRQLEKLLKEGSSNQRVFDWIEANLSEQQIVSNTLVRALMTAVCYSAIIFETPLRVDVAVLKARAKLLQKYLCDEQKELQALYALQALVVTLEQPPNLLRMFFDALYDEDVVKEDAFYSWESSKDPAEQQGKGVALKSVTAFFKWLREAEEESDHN
inactive: [1] -0.334 | [6] 0.067 | vemurafenib -0.071

DOP1A (UniProt Q5JWR5)
inactive: ibrutinib -0.093 | [2] -0.054 | [3] 0.092 | vemurafenib 0.045 | [12] -0.166 | givinostat 0.057 | barasertib -0.047
active: Nexturastat A 0.47

DNAJB1 (UniProt M0R128)
inactive: ibrutinib -0.077 | [6] 0.111 | vemurafenib -0.002 | barasertib 0.135

CTNNBL1 (UniProt Q8WYA6)
Sequence of UniProt Q8WYA6 (Q8WYA6 whole entry, looked up): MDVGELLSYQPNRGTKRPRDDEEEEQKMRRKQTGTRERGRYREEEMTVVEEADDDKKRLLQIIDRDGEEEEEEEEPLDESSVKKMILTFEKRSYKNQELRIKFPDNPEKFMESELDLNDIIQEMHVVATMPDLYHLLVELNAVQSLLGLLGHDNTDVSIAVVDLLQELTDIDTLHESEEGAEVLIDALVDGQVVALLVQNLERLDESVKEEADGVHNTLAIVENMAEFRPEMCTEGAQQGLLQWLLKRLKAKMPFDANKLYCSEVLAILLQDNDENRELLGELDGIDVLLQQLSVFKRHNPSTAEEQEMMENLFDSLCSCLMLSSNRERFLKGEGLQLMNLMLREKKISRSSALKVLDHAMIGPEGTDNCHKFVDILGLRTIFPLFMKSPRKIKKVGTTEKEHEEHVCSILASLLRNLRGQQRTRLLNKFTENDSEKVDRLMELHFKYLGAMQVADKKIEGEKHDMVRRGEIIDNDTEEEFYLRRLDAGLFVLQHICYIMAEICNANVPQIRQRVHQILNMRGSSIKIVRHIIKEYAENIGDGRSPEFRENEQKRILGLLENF
inactive: ibrutinib 0.046 | [9] 0.185 | vemurafenib -0.02 | [11] -0.166 | barasertib 0.012

ENTPD7 (UniProt Q9NQZ7)
inactive: IRAK-1-4 Inhibitor I -0.146 | ibrutinib -0.013 | [2] 0.181 | [3] -0.043 | pinometostat -0.009 | [5] -0.022 | [6] -0.016 | [7] -0.033 | [9] 0.012 | [10] 0.142 | Nexturastat A 0.047 | [11] -0.1 | [12] -0.068 | givinostat 0 | barasertib -0.009

ERF (UniProt P50548)
inactive: [2] 0.093 | [3] 0.186 | [6] 0.094 | [7] -0.551 | Nexturastat A 0.033 | givinostat -0.133

DCAF12 (UniProt Q5T6F0)
inactive: [7] -0.136 | [12] 0.08

DDX27 (UniProt Q96GQ7)
Sequence of UniProt Q96GQ7 (Q96GQ7 whole entry, looked up): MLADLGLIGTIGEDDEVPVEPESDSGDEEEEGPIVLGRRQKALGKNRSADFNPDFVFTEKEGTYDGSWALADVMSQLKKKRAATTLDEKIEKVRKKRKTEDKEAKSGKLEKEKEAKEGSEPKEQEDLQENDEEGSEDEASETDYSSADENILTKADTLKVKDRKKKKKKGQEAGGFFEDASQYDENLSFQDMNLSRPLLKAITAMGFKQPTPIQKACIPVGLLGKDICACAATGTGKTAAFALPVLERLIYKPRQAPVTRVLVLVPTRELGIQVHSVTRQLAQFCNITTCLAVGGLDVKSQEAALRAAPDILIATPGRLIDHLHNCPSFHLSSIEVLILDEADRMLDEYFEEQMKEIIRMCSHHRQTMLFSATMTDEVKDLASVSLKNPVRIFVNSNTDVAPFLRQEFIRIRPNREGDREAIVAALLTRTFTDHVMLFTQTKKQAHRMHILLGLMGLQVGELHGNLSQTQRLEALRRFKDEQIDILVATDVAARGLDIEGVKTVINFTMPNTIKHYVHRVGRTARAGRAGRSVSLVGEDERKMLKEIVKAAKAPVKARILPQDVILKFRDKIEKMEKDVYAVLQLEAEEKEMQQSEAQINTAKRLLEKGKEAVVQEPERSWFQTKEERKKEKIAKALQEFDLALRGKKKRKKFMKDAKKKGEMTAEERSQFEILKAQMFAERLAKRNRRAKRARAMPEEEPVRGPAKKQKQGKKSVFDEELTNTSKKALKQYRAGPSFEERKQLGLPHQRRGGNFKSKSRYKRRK
inactive: IRAK-1-4 Inhibitor I -0.037 | [1] 0.115 | ralimetinib 0.04 | [2] 0.106 | [3] -0.177 | [4] 0.104 | pinometostat 0.311 | [5] -0.344 | [6] -0.351 | [7] -0.026 | [8] -0.057 | [10] -0.293 | Nexturastat A 0.249 | vemurafenib -0.25 | [12] -0.142 | givinostat 0.081

EDRF1 (UniProt Q3B7T1)
inactive: ibrutinib 0.068 | ralimetinib 0.04 | [2] 0.048 | [3] 0.004 | [4] 0.066 | [7] -0.022 | [8] 0.21 | Nexturastat A -0.042 | [12] 0.019 | givinostat 0.114 | barasertib -0.036

EPHB4 (UniProt P54760)
Sequence of UniProt P54760 (P54760 whole entry, looked up): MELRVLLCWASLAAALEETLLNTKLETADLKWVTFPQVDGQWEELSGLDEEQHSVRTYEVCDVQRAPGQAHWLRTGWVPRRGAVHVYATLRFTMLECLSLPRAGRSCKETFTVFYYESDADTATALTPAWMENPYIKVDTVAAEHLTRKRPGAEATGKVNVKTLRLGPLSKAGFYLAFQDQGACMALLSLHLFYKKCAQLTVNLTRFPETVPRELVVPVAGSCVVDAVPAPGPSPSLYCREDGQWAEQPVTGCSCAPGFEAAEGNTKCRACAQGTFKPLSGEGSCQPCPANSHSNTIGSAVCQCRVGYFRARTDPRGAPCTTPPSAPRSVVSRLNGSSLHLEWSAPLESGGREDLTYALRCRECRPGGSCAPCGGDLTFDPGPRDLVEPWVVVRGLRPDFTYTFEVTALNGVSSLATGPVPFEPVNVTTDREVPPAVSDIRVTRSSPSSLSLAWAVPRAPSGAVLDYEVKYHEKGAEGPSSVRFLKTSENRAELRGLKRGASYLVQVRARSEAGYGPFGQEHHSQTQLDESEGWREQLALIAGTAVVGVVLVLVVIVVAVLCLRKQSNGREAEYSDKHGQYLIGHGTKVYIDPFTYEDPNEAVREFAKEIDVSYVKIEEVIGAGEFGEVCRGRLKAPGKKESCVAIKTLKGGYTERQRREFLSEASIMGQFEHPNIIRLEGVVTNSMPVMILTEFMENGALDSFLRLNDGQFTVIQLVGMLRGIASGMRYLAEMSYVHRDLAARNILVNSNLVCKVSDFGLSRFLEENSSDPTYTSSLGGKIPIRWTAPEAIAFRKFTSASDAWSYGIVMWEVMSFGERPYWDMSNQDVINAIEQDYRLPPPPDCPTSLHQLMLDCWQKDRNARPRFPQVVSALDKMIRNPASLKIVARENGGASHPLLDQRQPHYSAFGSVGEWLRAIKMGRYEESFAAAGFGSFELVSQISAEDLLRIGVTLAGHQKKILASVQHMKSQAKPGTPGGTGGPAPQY
inactive: ralimetinib 0.131 | [4] 0.241 | [7] 0.057 | [8] -0.07 | [9] 0.392 | [11] -0.126 | [12] 0.001

ELOVL5 isoform 2 (UniProt Q9NYP7)
Sequence of UniProt Q9NYP7 (Q9NYP7 whole entry, looked up): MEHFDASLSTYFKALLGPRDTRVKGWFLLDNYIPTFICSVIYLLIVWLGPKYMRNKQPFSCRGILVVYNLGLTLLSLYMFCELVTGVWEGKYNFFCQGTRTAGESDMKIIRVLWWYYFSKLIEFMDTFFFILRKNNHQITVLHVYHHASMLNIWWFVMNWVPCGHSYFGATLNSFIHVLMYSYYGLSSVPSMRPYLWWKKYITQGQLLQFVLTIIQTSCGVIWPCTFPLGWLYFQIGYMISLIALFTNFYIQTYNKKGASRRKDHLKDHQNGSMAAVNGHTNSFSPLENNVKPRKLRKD
inactive: ibrutinib -0.075 | [1] -0.032 | ralimetinib -0.058 | [2] -0.272 | [3] -0.348 | [4] -0.05 | [5] -0.027 | [6] 0.002 | [7] 0.079 | [8] 0.02 | [9] 0.002 | Nexturastat A -0.05 | vemurafenib 0.065 | [11] 0.03 | [12] -0.241 | givinostat -0.008 | barasertib 0.035

DDX46, A0A0C4DG89
inactive: [2] -0.123 | [5] -0.005 | Nexturastat A 0.058 | [12] 0.149

FAM117B (UniProt Q6P1L5)
inactive: IRAK-1-4 Inhibitor I 0.238 | [1] -0.593 | ralimetinib -0.177 | [2] -0.255 | [3] 0.144 | [4] 0.016 | pinometostat -0.175 | [6] 0.037 | [8] -0.035 | [10] -0.126 | Nexturastat A 0.394 | vemurafenib 0.043 | givinostat 0.212

DCP2 (UniProt Q8IU60)
inactive: IRAK-1-4 Inhibitor I -0.372 | [1] -0.265 | ralimetinib 0.105 | [2] 0.147 | [4] 0.185 | pinometostat 0.038 | [6] -0.111 | [7] -0.134 | [8] -0.006 | [9] 0.016 | [10] -0.089 | Nexturastat A 0.174 | vemurafenib 0.064 | [11] 0.055
